In test [1] the target is T1, Serine/threonine-protein kinase TBK1 (Homo sapiens) (UniProt Q9UHD2).
T1 sequence (whole entry): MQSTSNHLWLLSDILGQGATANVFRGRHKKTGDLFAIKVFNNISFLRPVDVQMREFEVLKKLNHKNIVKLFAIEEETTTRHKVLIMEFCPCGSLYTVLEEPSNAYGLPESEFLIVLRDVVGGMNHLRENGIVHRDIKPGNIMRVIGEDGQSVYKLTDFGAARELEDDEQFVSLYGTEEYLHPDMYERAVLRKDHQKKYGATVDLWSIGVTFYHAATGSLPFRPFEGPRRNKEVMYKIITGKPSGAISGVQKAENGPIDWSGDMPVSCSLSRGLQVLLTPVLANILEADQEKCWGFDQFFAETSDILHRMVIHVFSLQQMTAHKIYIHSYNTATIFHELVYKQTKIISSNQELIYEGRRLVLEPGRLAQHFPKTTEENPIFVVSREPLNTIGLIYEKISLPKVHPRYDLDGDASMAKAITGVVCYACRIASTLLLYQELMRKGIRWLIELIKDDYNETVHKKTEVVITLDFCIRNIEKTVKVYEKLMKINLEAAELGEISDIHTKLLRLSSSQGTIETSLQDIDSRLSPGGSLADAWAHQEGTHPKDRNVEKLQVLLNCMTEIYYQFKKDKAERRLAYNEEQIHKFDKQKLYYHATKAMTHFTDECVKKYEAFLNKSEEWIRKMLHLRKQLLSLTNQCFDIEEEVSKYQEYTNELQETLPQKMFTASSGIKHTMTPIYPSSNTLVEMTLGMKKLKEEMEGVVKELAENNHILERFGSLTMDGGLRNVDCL
The conditions noted are these: at 10 µM.

Test [2] addresses T2, TGF-beta receptor type-1 (Homo sapiens) (UniProt P36897).
T2 sequence (whole entry): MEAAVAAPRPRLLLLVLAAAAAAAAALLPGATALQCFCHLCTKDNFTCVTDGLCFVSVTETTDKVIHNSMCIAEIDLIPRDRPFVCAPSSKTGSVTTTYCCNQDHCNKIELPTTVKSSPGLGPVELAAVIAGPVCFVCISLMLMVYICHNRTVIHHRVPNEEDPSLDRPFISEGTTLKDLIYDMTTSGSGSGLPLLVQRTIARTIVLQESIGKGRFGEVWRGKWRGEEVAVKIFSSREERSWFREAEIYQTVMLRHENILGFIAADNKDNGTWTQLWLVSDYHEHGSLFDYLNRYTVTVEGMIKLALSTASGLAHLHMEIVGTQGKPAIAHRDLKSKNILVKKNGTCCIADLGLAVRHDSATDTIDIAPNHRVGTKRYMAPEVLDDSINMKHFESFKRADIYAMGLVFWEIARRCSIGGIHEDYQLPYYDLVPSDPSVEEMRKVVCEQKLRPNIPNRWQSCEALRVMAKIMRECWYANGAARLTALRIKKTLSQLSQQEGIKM
The note with it: at 1 µM.

Test [3] concerns the target T2, TGF-beta receptor type-1 (Homo sapiens). The conditions noted are these: at 10 µM.
Test [4] concerns the target Insulin-like growth factor 1 receptor (Homo sapiens) (UniProt P08069). The conditions noted are these: at 1 µM.
For test [5] the target is unchanged. The note with it: at 10 µM.
Test [6] addresses T3, Inhibitor of nuclear factor kappa-B kinase subunit alpha (Homo sapiens) (UniProt O15111).
T3 sequence (whole entry): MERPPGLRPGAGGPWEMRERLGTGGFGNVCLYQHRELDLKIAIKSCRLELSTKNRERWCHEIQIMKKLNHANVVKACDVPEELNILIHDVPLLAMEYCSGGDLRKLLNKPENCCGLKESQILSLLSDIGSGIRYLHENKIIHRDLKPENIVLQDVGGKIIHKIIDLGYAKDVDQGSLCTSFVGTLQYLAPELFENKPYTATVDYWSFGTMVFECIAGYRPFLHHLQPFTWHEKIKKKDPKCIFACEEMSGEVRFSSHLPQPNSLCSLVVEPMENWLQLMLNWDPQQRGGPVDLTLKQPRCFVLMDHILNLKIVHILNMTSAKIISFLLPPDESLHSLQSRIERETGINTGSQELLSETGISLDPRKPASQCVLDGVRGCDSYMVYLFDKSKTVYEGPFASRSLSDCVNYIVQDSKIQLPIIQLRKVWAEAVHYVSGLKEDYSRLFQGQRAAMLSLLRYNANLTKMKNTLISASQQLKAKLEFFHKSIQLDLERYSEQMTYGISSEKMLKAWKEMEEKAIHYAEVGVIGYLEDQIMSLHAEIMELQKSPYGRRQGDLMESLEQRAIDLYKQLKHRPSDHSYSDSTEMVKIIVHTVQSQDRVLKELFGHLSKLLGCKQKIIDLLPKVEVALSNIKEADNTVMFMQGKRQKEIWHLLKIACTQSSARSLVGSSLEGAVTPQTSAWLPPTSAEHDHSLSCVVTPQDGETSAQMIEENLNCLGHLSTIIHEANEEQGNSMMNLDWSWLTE
The conditions noted are these: at 1 µM.

The target of test [7] is T3, Inhibitor of nuclear factor kappa-B kinase subunit alpha (Homo sapiens). The note with it: at 10 µM.
Test [8] deals with T4, Inhibitor of nuclear factor kappa-B kinase subunit beta (Homo sapiens) (UniProt O14920).
T4 sequence (whole entry): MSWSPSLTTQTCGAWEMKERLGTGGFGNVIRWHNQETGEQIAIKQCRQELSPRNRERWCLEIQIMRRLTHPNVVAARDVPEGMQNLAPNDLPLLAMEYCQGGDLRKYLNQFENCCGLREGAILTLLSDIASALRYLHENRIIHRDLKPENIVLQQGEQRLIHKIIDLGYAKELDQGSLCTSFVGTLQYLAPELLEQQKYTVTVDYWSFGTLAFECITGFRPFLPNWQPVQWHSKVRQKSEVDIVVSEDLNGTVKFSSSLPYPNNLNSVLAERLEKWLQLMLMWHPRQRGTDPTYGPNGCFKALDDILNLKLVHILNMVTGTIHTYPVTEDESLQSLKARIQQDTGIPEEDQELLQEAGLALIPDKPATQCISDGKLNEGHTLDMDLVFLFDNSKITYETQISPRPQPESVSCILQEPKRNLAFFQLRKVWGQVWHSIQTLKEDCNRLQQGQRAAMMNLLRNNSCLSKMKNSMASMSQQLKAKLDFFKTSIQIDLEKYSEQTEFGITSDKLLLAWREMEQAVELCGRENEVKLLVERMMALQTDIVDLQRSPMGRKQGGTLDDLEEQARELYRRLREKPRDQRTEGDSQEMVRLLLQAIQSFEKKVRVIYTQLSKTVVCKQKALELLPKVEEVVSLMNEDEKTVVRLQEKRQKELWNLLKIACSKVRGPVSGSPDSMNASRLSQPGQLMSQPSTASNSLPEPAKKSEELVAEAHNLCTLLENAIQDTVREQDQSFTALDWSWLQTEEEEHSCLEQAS
The note with it: at 1 µM.

Test [9] concerns the target T4, Inhibitor of nuclear factor kappa-B kinase subunit beta (Homo sapiens). The conditions noted are these: at 10 µM.
The target of test [10] is Insulin receptor (Homo sapiens) (UniProt P06213). The conditions noted are these: at 1 µM.
Chain of Insulin receptor (Homo sapiens) (P06213 28-758 limits assumed): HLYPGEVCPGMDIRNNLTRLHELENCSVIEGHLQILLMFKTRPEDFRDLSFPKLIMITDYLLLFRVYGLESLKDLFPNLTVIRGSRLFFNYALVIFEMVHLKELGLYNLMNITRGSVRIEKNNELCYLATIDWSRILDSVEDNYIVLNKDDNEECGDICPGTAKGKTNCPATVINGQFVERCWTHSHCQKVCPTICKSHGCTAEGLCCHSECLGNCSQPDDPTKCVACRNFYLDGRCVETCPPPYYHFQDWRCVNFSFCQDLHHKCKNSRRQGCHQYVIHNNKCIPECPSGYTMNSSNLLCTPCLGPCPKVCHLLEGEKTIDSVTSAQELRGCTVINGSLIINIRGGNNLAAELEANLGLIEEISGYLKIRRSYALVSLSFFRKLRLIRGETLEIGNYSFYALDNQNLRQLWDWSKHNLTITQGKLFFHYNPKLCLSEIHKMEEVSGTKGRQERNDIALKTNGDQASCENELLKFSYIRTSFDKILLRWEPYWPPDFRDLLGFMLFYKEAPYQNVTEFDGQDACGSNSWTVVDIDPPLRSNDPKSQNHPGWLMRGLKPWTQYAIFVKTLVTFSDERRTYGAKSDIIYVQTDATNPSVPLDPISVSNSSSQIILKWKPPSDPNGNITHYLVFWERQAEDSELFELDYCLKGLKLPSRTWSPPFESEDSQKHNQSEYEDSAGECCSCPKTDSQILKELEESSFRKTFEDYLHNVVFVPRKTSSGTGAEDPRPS
Chain of Insulin receptor (Homo sapiens) (P06213 763-1382 limits assumed): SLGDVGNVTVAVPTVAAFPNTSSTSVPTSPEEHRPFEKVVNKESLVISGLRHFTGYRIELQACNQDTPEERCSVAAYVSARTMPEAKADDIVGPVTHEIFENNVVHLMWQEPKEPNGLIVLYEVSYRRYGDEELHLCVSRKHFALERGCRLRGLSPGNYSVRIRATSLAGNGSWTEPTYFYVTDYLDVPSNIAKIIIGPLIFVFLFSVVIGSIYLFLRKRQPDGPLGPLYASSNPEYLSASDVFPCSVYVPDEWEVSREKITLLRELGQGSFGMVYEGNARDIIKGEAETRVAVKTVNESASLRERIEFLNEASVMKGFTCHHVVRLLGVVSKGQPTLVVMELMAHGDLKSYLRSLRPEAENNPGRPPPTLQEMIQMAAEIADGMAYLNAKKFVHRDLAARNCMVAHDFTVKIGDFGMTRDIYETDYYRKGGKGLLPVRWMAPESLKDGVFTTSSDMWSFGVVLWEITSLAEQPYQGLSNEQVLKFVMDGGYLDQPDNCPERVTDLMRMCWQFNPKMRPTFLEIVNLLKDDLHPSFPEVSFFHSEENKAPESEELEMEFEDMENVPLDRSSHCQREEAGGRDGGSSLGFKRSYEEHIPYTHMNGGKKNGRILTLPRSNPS
For test [11] the target is unchanged. The conditions noted are these: at 1 µM. The source holds these as a separate data set.
Test [12] shares this target. The conditions noted are these: at 10 µM.
Test [13] concerns the target Interleukin-1 receptor-associated kinase 1 (Homo sapiens) (UniProt P51617). The note with it: at 1 µM.
Test [14] shares this target. The note with it: at 10 µM.
The target of test [15] is T5, Interleukin-1 receptor-associated kinase 4 (Homo sapiens) (UniProt Q9NWZ3).
T5 sequence (whole entry): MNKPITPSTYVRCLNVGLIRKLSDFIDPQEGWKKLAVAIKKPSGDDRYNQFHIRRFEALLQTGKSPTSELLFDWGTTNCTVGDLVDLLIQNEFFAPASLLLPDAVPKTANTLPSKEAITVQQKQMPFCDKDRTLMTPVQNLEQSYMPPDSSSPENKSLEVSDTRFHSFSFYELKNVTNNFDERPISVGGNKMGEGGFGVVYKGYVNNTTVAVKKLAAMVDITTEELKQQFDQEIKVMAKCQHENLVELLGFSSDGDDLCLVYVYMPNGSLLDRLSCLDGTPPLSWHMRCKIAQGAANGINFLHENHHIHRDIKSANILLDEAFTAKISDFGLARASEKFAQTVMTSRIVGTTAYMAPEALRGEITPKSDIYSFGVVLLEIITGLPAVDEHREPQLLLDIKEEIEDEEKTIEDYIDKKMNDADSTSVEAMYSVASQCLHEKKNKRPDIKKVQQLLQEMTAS
The conditions noted are these: at 1 µM.

Test [16] has as its target T5, Interleukin-1 receptor-associated kinase 4 (Homo sapiens). The conditions noted are these: at 10 µM.
For test [17], the target named is T6, Tyrosine-protein kinase ITK/TSK (Homo sapiens) (UniProt Q08881).
T6 sequence (whole entry): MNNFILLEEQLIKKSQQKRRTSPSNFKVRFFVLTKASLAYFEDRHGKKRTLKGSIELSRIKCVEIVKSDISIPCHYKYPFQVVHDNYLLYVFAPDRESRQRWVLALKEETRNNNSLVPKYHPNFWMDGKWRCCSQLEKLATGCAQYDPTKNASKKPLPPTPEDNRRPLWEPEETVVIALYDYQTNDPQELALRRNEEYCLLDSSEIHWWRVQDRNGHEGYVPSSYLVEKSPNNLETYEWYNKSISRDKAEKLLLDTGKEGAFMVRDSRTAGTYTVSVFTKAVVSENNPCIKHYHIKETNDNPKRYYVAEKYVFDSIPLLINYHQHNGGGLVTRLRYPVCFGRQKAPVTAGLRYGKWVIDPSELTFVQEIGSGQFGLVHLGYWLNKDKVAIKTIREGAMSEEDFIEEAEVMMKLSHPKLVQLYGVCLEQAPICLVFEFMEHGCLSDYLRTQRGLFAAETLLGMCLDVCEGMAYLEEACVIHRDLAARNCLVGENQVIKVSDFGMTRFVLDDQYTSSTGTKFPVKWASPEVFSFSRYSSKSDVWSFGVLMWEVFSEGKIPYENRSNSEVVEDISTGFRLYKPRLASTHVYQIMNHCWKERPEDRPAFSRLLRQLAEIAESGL
The note with it: at 1 µM.

The target in test [18] is Insulin receptor (Homo sapiens) (UniProt P06213). The conditions noted are these: at 10 µM. This is another data set of the same source.
Test [19] deals with Insulin receptor-related protein (Homo sapiens) (UniProt P14616). The note with it: at 1 µM.
Chain of Insulin receptor-related protein (Homo sapiens) (P14616 27-742 limits assumed): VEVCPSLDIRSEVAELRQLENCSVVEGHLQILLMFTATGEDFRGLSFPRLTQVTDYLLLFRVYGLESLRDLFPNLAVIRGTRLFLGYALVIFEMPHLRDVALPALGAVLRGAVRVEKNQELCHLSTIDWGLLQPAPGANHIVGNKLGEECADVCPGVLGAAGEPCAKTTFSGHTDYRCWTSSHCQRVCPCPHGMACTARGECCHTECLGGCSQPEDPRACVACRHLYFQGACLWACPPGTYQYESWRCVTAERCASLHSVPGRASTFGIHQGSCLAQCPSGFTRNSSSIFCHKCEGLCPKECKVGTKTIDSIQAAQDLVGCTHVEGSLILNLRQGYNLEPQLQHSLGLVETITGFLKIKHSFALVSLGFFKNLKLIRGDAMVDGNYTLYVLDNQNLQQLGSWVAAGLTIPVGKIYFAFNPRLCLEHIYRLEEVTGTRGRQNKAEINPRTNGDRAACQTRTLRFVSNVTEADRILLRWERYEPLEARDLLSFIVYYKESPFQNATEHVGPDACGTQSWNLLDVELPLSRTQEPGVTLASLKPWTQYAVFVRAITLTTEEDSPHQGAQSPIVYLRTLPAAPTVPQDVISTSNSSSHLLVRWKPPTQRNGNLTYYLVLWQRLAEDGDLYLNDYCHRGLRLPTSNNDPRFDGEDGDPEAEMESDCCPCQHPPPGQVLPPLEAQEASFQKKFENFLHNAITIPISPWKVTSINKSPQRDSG
Chain of Insulin receptor-related protein (Homo sapiens) (P14616 747-1297 limits assumed): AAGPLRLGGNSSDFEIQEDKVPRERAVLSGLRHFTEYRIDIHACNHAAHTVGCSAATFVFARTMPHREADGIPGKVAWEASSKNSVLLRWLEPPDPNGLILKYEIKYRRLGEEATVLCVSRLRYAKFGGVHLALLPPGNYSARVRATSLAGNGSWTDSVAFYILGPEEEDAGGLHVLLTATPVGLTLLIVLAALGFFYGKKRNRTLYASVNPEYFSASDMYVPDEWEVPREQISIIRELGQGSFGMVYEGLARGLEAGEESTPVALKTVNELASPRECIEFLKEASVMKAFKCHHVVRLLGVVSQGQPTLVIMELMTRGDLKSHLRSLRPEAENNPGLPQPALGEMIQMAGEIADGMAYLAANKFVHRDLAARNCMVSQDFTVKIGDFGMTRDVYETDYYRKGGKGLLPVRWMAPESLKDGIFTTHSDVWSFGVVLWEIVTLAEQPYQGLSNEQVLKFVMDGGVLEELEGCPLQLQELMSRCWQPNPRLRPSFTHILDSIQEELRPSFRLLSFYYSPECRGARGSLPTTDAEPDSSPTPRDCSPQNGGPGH
For test [20] the target is unchanged. The conditions noted are these: at 10 µM.

The structures appear in SMILES notation.

Chain of Interleukin-1 receptor-associated kinase 1 (Homo sapiens) (P51617 whole entry, looked up): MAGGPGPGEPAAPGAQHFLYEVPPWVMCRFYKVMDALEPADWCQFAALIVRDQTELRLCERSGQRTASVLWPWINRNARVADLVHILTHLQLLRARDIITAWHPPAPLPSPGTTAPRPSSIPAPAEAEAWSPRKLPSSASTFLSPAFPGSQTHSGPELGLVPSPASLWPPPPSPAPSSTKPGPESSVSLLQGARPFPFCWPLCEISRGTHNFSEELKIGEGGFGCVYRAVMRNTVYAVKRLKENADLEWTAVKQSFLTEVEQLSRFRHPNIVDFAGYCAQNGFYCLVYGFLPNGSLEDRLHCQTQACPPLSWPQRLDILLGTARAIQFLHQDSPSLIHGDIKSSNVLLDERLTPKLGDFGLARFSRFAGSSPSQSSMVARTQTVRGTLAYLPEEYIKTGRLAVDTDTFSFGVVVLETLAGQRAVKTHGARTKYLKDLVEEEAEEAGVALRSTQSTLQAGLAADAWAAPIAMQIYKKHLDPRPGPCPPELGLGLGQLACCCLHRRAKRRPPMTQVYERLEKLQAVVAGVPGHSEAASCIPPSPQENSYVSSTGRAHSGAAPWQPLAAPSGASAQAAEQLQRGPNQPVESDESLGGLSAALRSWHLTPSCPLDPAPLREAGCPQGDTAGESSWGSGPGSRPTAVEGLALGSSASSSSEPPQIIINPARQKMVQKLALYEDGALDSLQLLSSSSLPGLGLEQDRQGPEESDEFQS
Chain of Insulin-like growth factor 1 receptor (Homo sapiens) (P08069 31-736 limits assumed): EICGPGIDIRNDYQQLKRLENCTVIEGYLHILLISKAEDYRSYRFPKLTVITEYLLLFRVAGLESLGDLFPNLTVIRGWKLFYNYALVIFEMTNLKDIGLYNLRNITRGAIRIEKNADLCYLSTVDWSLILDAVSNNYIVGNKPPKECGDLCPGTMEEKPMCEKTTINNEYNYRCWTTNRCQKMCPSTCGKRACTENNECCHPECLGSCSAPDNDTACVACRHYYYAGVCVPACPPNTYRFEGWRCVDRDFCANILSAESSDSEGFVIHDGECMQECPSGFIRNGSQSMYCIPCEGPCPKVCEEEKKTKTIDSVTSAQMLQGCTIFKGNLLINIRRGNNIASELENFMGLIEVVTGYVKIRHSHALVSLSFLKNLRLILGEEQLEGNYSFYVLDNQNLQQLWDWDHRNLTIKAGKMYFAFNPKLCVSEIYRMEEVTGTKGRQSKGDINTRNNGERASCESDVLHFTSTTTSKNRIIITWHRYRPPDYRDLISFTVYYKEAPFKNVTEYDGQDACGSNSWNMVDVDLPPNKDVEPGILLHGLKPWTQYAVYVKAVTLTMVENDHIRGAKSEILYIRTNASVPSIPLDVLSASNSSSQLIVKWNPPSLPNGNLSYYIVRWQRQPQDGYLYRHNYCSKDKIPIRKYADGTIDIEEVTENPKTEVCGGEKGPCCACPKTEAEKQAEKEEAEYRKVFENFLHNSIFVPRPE
Chain of Insulin-like growth factor 1 receptor (Homo sapiens) (P08069 741-1367 limits assumed): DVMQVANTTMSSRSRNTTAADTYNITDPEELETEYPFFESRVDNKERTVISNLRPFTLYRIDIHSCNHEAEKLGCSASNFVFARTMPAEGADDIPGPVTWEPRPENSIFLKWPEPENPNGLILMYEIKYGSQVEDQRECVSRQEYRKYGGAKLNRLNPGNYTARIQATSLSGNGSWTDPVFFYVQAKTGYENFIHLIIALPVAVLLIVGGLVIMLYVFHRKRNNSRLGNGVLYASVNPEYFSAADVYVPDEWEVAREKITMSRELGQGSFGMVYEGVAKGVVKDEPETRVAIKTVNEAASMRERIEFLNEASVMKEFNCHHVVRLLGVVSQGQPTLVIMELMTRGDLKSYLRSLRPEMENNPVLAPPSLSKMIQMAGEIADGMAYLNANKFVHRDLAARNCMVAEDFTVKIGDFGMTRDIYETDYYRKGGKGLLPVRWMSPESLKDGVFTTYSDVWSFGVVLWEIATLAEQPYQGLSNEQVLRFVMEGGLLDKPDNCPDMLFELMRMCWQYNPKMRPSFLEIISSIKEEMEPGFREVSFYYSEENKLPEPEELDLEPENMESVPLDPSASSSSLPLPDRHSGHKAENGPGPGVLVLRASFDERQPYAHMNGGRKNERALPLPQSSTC

Turning to `CC(C)c1nn(-c2c(Cl)cccc2Cl)c2nc(Cc3ccc(OCCO)cc3)[nH]c(=O)c12`, the residual activity (usually the signal under treatment as a percentage of the control signal) in [1] was determined as 63%; in test [2], 94%; in [3] it was 86%; in test [4] it was 105%; in test [5], 107%; in test [6], 99%. The residual activity worked out at 90% in [7]; 109% in test [8]; 100% in [9]; 85% in [10]; 102% in test [11]; 99% in [12]. In addition, the residual activity in [13] is 103%; in test [14], 84%; in [15], 104%; in test [16] it was 91%; in test [17], 98%.
Regarding `CC(C)[C@H](CO)Nc1nc(Nc2cc(N)cc(Cl)c2)c2ncn(C(C)C)c2n1`, the residual activity in test [1] was 43%; in test [2], 98%; in [3], 91%; in test [4], 75%; in test [5], 17%; in test [9], 88%. For the same molecule, the residual activity in test [10] was determined as 90%; in test [18] it was 50%; in test [11], 55%; in [12] it was 6%; in [13] it was 94%; in [14], 49%. Besides, the residual activity in [15] was 39%; in test [16], 7%.
With `CCCCc1c(-c2ccc(O)cc2)[nH]c2nccnc12`, the residual activity in test [1] amounted to 35%; in test [2], 91%; in [3], 46%; in test [4], 65%; in [5] it was 66%; in test [6], 90%. Besides, the residual activity in [7] was found to be 81%; in test [13] it was 52%; in test [14], 53%; in test [15] it was 71%; in test [16], 26%; in [17], 93%.
Take `NC(=O)Nc1sc(-c2ccc(F)cc2)cc1C(N)=O`: the residual activity amounted to 6% in test [1]; 75% in test [2]; 74% in test [3]; 65% in test [4]; 19% in test [5]; 84% in [13]. The residual activity was found to be 49% in test [14]; 46% in test [15]; 9% in test [16]; 69% in test [19]; 3% in [20]; 22% in test [17].
On to `O=C(NC(NC(=S)Nc1ccc(F)c([N+](=O)[O-])c1)C(Cl)(Cl)Cl)C(c1ccccc1)c1ccccc1` (configuration not stated), for which the residual activity worked out at 74% in test [1]; 98% in test [2]; 87% in test [3]; 85% in test [4]; 85% in [5]; 90% in test [6]. Besides, the residual activity was found to be 100% in [7]; 96% in test [18]; 98% in test [11]; 93% in [12]; 126% in test [19].
Turning to `COc1ccc(COc2ccc(Cc3cnc(N)nc3N)cc2OC)cc1`, the residual activity in test [1] amounted to 58%; in test [2], 79%; in test [3], 77%; in test [8], 109%; in [13], 76%; in test [14] it was 67%. For the same molecule, the residual activity in test [19] turned out to be 137%; in [20], 82%; in test [17], 100%.
Turning to `CCCC(=O)Oc1ccc2[nH]c(C(=O)c3cc4ccccc4[nH]3)cc2c1`, the residual activity worked out at 59% in [1]; 79% in test [2]; 93% in test [3]; 93% in [4]; 90% in [5]; 104% in [6]. In addition, the residual activity was determined as 100% in test [7]; 93% in test [9]; 107% in [10]; 77% in test [18]; 90% in test [11]; 89% in [12]. For the same molecule, the residual activity came out at 85% in test [13]; 69% in [14]; 134% in test [19]; 80% in test [20]; 105% in test [17].

For the origin of these results see ChEMBL document CHEMBL2218924, “A broad activity screen in support of a chemogenomic map for kinase signalling research and drug discovery” (Biochem J, 2013).
